# PubChem BioAssay
# Experiments:
# [1] = molecular target: Tumor necrosis factor receptor superfamily member 10B (Homo sapiens) (UniProt O14763); experiment: caspase-8 TRAIL sensitization, hit retest, confirmation, cell-based, NB7+caspase-8, with/without TRAIL, luminescence panel (AID 651596); details: NB7 neuroblastoma + caspase-8, TRAIL sensitization, luminescence viability, with TRAIL, mean of runs, at 10 µM, stronger effect = higher value
# [2] = as above; details: NB7 neuroblastoma + caspase-8, without TRAIL, luminescence viability, without TRAIL, mean of runs, at 10 µM
# Sequence of Tumor necrosis factor receptor superfamily member 10B (Homo sapiens) (O14763 whole entry, looked up): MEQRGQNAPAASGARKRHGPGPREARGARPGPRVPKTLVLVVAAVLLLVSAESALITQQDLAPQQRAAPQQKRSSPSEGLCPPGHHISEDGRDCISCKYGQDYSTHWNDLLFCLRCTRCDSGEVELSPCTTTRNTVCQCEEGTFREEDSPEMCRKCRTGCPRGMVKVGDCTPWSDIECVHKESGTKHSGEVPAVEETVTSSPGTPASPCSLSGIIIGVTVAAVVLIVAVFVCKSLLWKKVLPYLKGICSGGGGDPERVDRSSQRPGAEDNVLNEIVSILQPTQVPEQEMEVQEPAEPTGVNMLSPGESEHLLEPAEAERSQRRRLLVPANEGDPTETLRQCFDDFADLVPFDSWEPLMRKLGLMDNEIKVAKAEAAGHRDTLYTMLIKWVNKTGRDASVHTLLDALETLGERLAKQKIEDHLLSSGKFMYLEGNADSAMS
Structure (SMILES),activity [1],activity [2]
COc1ccccc1NC(CC(=O)c1ccccc1)C(=O)OCC(=O)c1ccc(C)cc1 (configuration not stated),65%,69%
Cn1c(-c2ccc(Br)o2)nc2ccccc21,57.9%,61.8%
CN1C(=O)c2ccccc2C(C(=O)NCCCN2CCCC2)C1c1c[nH]c2ccccc12 (configuration not stated),45.5%,55.5%
O=C(Nc1ccc2c(c1)nc1n2CCSC1)c1ccccc1,69.8%,60%
Cc1nn(-c2ccccc2)c(C)c1/C=N/NC(=O)c1cc(C23CC4CC(CC(C4)C2)C3)[nH]n1,74.1%,60%
Cc1ccnc(NC(=O)/C=C/c2cccs2)c1,84.1%,81.5%
